EPAC1 agonist: EPAC1 (human) agonism. O95398. EPAC1 agonist qHTS, biochemical assay; response scale: 100% = response to 6.5 mM cAMP. Potency, µM (highest dose often 154 µM), for inactives: at the highest dose activation, actives largely listed as activators. 360,000 tested, 0.073% active; further: nearly all actives have a fitted effect of over 60% in size
Target sequence (O95398 whole entry, looked up): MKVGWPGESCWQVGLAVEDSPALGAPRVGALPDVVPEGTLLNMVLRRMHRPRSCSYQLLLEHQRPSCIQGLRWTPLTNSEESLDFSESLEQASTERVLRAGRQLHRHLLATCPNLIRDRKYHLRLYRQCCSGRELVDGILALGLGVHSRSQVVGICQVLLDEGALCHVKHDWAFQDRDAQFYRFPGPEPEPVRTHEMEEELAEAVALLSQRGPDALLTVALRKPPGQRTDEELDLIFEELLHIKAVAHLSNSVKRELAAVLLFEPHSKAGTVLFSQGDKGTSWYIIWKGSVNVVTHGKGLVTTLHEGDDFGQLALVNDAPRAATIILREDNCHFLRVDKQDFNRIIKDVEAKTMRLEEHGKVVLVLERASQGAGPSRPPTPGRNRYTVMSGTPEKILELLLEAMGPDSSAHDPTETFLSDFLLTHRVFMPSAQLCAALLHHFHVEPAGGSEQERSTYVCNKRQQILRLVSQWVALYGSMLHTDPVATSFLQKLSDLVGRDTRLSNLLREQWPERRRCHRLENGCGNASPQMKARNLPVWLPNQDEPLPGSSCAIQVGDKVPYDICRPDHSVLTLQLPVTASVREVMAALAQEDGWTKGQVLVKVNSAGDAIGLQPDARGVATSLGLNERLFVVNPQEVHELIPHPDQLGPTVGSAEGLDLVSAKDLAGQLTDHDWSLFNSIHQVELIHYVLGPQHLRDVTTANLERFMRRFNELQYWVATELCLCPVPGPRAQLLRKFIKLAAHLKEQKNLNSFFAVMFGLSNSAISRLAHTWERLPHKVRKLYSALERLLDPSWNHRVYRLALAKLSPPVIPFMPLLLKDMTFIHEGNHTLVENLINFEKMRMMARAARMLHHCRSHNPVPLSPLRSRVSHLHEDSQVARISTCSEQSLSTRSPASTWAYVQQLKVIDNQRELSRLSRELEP
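EPAC1 100 nM, Rap1B–BODIPY-GDP 250 nM, unlabeled GDP 50 uM; compound titration; 5 min RT; kinetic read ex480/em540 at 5-min intervals ×30 min; data normalized to 6.5 mM cAMP agonist control.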
USP1-UAF1 inh: USP1/UAF1 (human) deubiquitinase inhibition; 390,000 tested, 0.23% active; recombinant USP1/UAF1, Ub-Rhodamine cleavage fluorescence; Potency, µM (series often up to 57.1 µM), for the others: at the highest dose activity change, negative = inhibition, most hits filed as inhibitors; further: on the % scale 0 is the no-effect control and ±100 the full control effect; nearly all actives have a fitted effect of over 60% in size
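Step one: compound is pinned into 1nM USP1/UAF1 in HEPES pH 7.8 buffer with TCEP. Step two: 15 min room-temperature incubation. Step three: Ub-Rho (150nM final) starts cleavage, tracked by fluorescence over six one-minute reads.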
EPAC2 agonist: agonists of human EPAC2 (RAPGEF4); Q8WZA2; 360,000 tested, 0.079% active; EPAC2 activation, biochemical qHTS; response scale: 100% = 6.5 mM cAMP response; Potency, µM (highest dose often 154 µM), for inactives: top-dose activation, most hits filed as activators; further: nearly all actives have a fitted effect of over 50% in size
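In this primary screen, activation is scored as increased exchange of BODIPY-GDP from Rap1B by 100 nM EPAC2, with 50 uM GDP as competitor. Signal is normalized to the 6.5 mM cAMP agonist control.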
EPAC2 antagonist: antagonists of human EPAC2; Q8WZA2; Potency, µM (highest dose often 114 µM), inactives show at the highest dose activity, negative = inhibition, most hits filed as inhibitors; 360,000 tested, 0.18% active; EPAC2 GEF exchange of Rap1B-BODIPY-GDP, fluorescence; further: on the % scale 0 is the no-effect control and ±100 the full control effect; nearly all actives have a fitted effect of over 45% in size
EPAC1 antagonist: EPAC1 (human) antagonism | EPAC1 GEF assay, Rap1b-BODIPY-GDP exchange fluorescence | Potency, µM (series often up to 115 µM), without a hit: at the top dose activity change, negative = inhibition, most hits filed as inhibitors | 360,000 tested, 0.14% active;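 further: plate controls were vehicle for no effect and positive control for full effect; nearly all actives have a fitted effect of over 50% in size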
The depositor's hits bear a star; ? = inconclusive; nt = no result given. Most compounds without a hit are left out; they make up all but 0.49% or so of the library. The call rests on the fitted dose curve; in most records, active means well fitted curve in the direction sought with a large enough effect; inconclusive means small, poorly fitted or top-dose-only effect, or another doubt; inactive means no such curve, though single readings can be large; an effect the other way counts as inactive or inconclusive. Potency means the concentration at half of the fitted maximal effect.

SMILES	EPAC1 agonist	USP1-UAF1 inh	EPAC2 agonist	EPAC2 antagonist	EPAC1 antagonist
O=C(CN1C(=O)C2CCCCN2c2ccc(C(=O)N3CCCC3)cc21)NCc1ccccc1F (configuration not stated)	nt	-21.1%	nt	nt	nt
COc1cccc(C2=NN(C(=O)c3ccco3)C(c3ccco3)C2)c1 (configuration not stated)	13.4%	-18.2%	6.3%	14.1µM*	7.0%
COc1ccccc1N(C(C)=O)C1=C(Cl)C(=O)c2ccccc2C1=O	5.0%	17.8µM*	26.1%	18.4%	-22.7%
CCCN(CC(=O)Nc1ccccc1C)C(=O)c1cc(C)oc1C	10.0%	-8.8%	5.7%	6.1%	9.6%
CC(C)Cc1csc(NC(=O)c2ccc(F)cc2)c1C(=O)O	4.9%	-25.1%	-2.1%	-1.4%	35.5µM*
O=C1NC(=S)S/C1=C\c1cccc([N+](=O)[O-])c1	-5.1%	?	2.7%	50.1µM*	?
Cc1ccc(C2=NC(=O)/C(=C/c3cc(O)c(O)c(Br)c3)S2)cc1	2.5%	-15.8%	-1.1%	-21.7%	10µM*
Cc1c(Cl)cccc1NC(=O)Cn1nnc(-c2nc(-c3ccccc3)no2)c1N	nt	-14.0%	nt	nt	nt
CCOC(=O)c1c(SCC(=O)Nc2nc3ccc(C)cc3s2)nc(=O)[nH]c1C	nt	-18.1%	nt	nt	nt
COC(=O)Cc1c(C)c2ccc3c(c2oc1=O)CN(Cc1ccccc1OC)CO3	nt	-11.8%	nt	nt	nt
CCNc1cccc2c1C(=O)N(C)C2=O	?	15.8µM*	?	27.2%	18.1%
CCCN1C(=O)S/C(=C/c2ccc(N3CCOCC3)o2)C1=O	79.4µM*	28.2µM*	112µM*	22.1%	42.2%
CCOC(=O)/C(=C\C=C1/Sc2cc(OCC)c(OCC)cc2N1CC)C(C)=O	?	25.1µM*	1.6%	23.5%	9.3%
O=c1c(/C=C(\O)c2ccc(F)cc2)nc2ccccc2n1-c1ccccc1	23.4%	20.5%	100µM*	100.3%	13.3%
CCN1CCc2c(sc(NC(=O)Nc3ccc(Cl)c(Cl)c3)c2C(N)=O)C1	100µM*	?	100µM*	?	?
Cc1cc(OCC(=O)Nc2ccc(C(=O)OC3CCCCC3)cc2)cc(C)c1Cl	nt	-5.7%	nt	nt	nt
CCN(CC)c1ccc(CN(C(=O)Cc2coc3ccc(C)cc23)C2CCS(=O)(=O)C2)cc1 (configuration not stated)	nt	-20.6%	nt	nt	nt
O=S(=O)(c1cc(O)ccc1O)c1cccc2c(S(=O)(=O)c3cc(O)ccc3O)cccc12	8.0%	?	0.3%	4.3%	79.4µM*
CN1/C(=C/C=N/n2cnnc2)C(C)(C)c2ccccc21	3.1%	4.9%	1.9%	-5.6%	-1.1%
[O-][n+]1cccc2cccc(O)c21	7.0%	-24.5%	6.7%	9.1%	1.2%
NS(=O)(=O)c1ccc(NC2=CC(=O)C(=O)c3ccccc32)cc1	5.1%	8.91µM*	6.3%	?	?
Nc1ccc2c3c(cccc13)C(=O)N(c1ccccc1)C2=O	100µM*	?	100µM*	420.7%	454.2%
CCOc1ccc(Cn2c(CNS(=O)(=O)c3cccs3)nc3cccnc32)cc1	nt	-6.7%	nt	nt	nt
CCOc1ccc(OCC)c(NS(=O)(=O)c2c(C(=O)N3CCC(C)CC3)c(C)n(C)c2C)c1	nt	-13.4%	nt	nt	nt
CCCCOc1c(Br)cc(/C=N/O)cc1OCC	-10.4%	?	-2.5%	28.2µM*	?
SMILES	EPAC1 agonist	USP1-UAF1 inh	EPAC2 agonist	EPAC2 antagonist	EPAC1 antagonist
CCOc1cc(CNc2ccc(N3CCCC3)cc2)cc(Cl)c1OC	-12.6%	28.2µM*	-0.1%	-0.2%	5.1%
COc1cccc(N2CC(NC(=O)c3cc(Cl)ccc3OC)CC2=O)c1 (configuration not stated)	nt	-21.8%	nt	nt	nt
O=C(Nc1ccccc1Cl)c1cc(S(=O)(=O)N2CCCCC2)ccc1N1CCOCC1	12.7%	2.5%	10.6%	-9.7%	-6.2%
CCOc1ccc(S(=O)(=O)Nc2nc3ccccc3nc2-n2ccc(=NC(=O)c3cccs3)cc2)cc1	?	-0.4%	100µM*	40.8%	-14.4%
Cc1c(Cl)cccc1NC(=O)C(CCS(C)(=O)=O)N1Cc2ccccc2C1=O (configuration not stated)	nt	-2.3%	nt	nt	nt
Cc1cccc(-n2c3nc(=O)[nH]c(=O)c-3cc3c(Cl)cccc32)c1C	nt	-13.0%	nt	nt	nt
COc1ccc(-c2cc3ccccc3c(=O)o2)cc1	1.5%	nt	14.7%	-6.1%	-9.8%
CCCC(=O)NCC(c1ccc2c(c1)OCO2)N1CCN(c2ccccc2)CC1 (configuration not stated)	nt	0.1%	nt	nt	nt
O=C1/C(=C/C=C/c2ccco2)SC(=S)N1c1ccc(O)cc1	14.6%	-15.7%	10.5%	23.0%	?
C=CCSc1nc(-c2ccc(OC)cc2)c(C#N)c(=O)n1CC=C	-3.7%	?	-3.4%	39.8µM*	-7.5%
COC(=O)c1cn(C(=O)c2ccccc2Cl)c2ccccc12	6.7%	-8.0%	14.5%	28.2µM*	12.7%
CCN1CCc2c(sc(NC(=O)Cc3ccccc3)c2C(N)=O)C1	-11.4%	-21.7%	8.7%	5.4%	3.1%
COc1cc(/C=C2\SC(c3ccc(C)cc3)=NC2=O)cc(OC)c1O	11.9%	?	-0.8%	-1.8%	-15.8%
COC(=O)/N=C(/Cc1ccc(OC)cc1)c1ccc(OC)cc1	9.4%	-22.0%	13.8%	56.2µM*	-7.6%
CCc1nc2nc(C)c(NS(=O)(=O)c3ccc(C(C)(C)C)cc3)c(=O)n2[nH]1	nt	-16.4%	nt	nt	nt
O=C1C(=Cc2ccc(Cl)cc2)CCc2ccccc21	3.8%	nt	9.3%	-26.3%	-8.0%
Cc1cccc(NC2=C/C(=N/S(=O)(=O)c3cccs3)c3ccccc3C2=O)c1	10.7%	?	5.8%	-11.2%	0.2%
COc1cccc(C2CC(c3cccs3)=NN2C(=O)c2ccco2)c1O (configuration not stated)	-11.9%	-19.9%	5.4%	35.5µM*	-28.3%
CCOC(=O)c1cc2c(ccn2C)n1CC(=O)N1CCN(c2cccc(C(F)(F)F)c2)CC1	-29.3%	-19.6%	-13.7%	?	56.2µM*
COc1cccc(CNC(=O)c2oc3ccc4c(c3c2C)C(=O)CC(C)(C)O4)c1OC	nt	-15.0%	nt	nt	nt
COc1ccc(-n2nnnc2C2CCN(S(=O)(=O)c3ccc(NC(C)=O)cc3)CC2)cc1	nt	-12.0%	nt	nt	nt
Cn1cc(/C=C/C(=O)c2ccccc2)c2ccccc21	12.7%	-13.6%	13.4%	-1.7%	-10.5%
CCOC(=O)c1c(NC(=O)/C=C/c2ccc3c(c2)OCO3)sc(C)c1CC	-13.0%	-10.5%	6.31µM*	10.8%	-0.6%
CCOc1cc(/C=C(\C#N)C(=O)Nc2cccc(C(=O)O)c2)cc(Br)c1OC(=O)c1ccc(OC)cc1	9.3%	-21.5%	-2.0%	50.1µM*	?
